This excerpt belongs to a sample that is enriched for hits.
TTR transcr act = activators of transthyretin transcription. 92,000 tested, 1.3% active. SH-SY5Y TTR promoter Gaussia luciferase, luminescence; 100% = recombinant luciferase protein wells. activation, % at 16.7 µM;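 active means activation above the mean of all tested compounds plus 3 SD, cut at about 9.5% in these data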;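 further: cells exposed to compounds for one day before reading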
HuH7 TTR inh = counter-screen for TTR activators: TTR transcription inhibitors in HuH7 cells | 1,100 tested, 4% active | shares compounds with TTR transcr act | inhibition, % at 16.7 µM | HuH7 TTR promoter-Gaussia luciferase reporter, luminescence;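 active means average inhibition above the solvent-only control wells' mean plus 3 SD, cut at about 15% in these data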;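 further: inhibitors lower well luminescence so higher value means more inhibition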
TTR act confirm = confirmation of human transthyretin transcription activators; shares compounds with TTR transcr act; SHSY5Y TTR promoter Gaussia luciferase, luminescence; 100% = purified Lucia enzyme wells, no cells; activation, % at 16.7 µM; 1,100 tested, under 10 active;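 active means mean activation above a set limit taken from the earlier primary screen, cut at about 11% in these data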
Of the large screens only hits and unclear results are named; the others gave an inactive call (follow-up assays come after a bar, where shown).

COc1ccccc1NC(=O)CN(C)S(=O)(=O)c1cc(C)ccc1OC	none
Cc1ccc(SCc2nc(N)nc(Nc3ccccc3C)n2)c(C)c1	TTR transcr act 32.1 | HuH7 TTR inh inactive | TTR act confirm inactive
COc1cccc(C2CC(=O)Nc3n[nH]c(-c4ccccc4)c32)c1OC (centres undefined)	none
C=CCn1c(=O)c2c(nc3n2CC(C)CN3Cc2ccccc2)n(C)c1=O (centres undefined)	TTR transcr act 11 | HuH7 TTR inh 16 | TTR act confirm inactive
COC(=O)[C@]12C[C@H](CC(=O)N3CCN(C(=O)c4ccco4)CC3)C(=O)N(Cc3cccc4ccccc34)C1=C[C@H](C1CCCC1)O[C@@H]2C	none
N=c1sccn1CC(=O)Nc1cccc2ccccc12	none
C[C@@H]1CN([C@@H](C)CO)C(=O)c2cc(N(C)C)ccc2O[C@@H](C)CCCCO[C@@H]1CN(C)S(=O)(=O)c1cccs1	TTR transcr act 14 | HuH7 TTR inh inactive | TTR act confirm inactive
COC(=O)[C@]12C[C@H](CC(=O)NCc3cccs3)C(=O)N(Cc3ccccc3)C1=C[C@H](COCc1ccccc1)O[C@@H]2C	none
CCCCCCC(=O)n1ccc2ccc(-c3ccc4ccn(Cc5ccc(OC)cc5)c4c3)cc21	none
Cc1cc(C)c(NC(=O)COC(=O)C2CCCO2)c(C)c1 (centres undefined)	none
COC(=O)[C@]12C[C@H](CC(=O)NCc3ccc(C)o3)C(=O)N(Cc3ccccc3)C1=C[C@H](COCc1ccccc1)O[C@@H]2C	none
O=C(Nc1nnc(C2CC2)s1)c1ccc(S(=O)(=O)c2ccccc2)cc1	TTR transcr act 16.0 | HuH7 TTR inh inactive | TTR act confirm inactive
NC(=O)C(NC(=O)OCc1ccccc1)c1ccccc1 (centres undefined)	none
CSc1ccccc1NC(=O)COC(=O)CCC(=O)c1ccc(F)cc1	none
CN(C)CCCNC(=O)c1ccc(-c2ccccc2)cc1	TTR transcr act 22.0 | HuH7 TTR inh inactive | TTR act confirm inactive
Cc1ccc(NC(=S)Nc2ccc(-c3nnc4n3CCCCC4)cc2)cc1C	none
O=C(COC(=O)CCSc1ccccc1)Nc1ccc(F)cc1Cl	none
COC(=O)[C@]12C[C@H](CC(=O)NCCc3ccccc3OC)C(=O)N(Cc3ccc(Cl)cc3Cl)C1=C[C@H](C1CCCC1)O[C@@H]2C	none
O=C(NNC(=O)c1ccc(Cl)cc1Cl)c1csc(-c2cccnc2)n1	none
CCOc1ccc(CCNC(=O)c2c(C)nn(-c3ccccc3)c2Cl)cc1OCC	TTR transcr act 12 | HuH7 TTR inh inactive | TTR act confirm inactive
COc1cccc2c(NCc3ccccc3)nc(-n3c(N)nc4ccccc43)nc12	none
COc1cccc2cc(C(C)N(CCCN3CCOCC3)C(=S)Nc3ccccc3C)oc12 (centres undefined)	TTR transcr act 14 | HuH7 TTR inh inactive | TTR act confirm inactive
Cc1ccc(Sc2nnc(-c3ccccc3)cc2C#N)cc1	none
O=C(Nc1cccc(C(F)(F)F)c1)O[C@@H]1CC[C@@]23CCCN2C(=O)CCC[C@H]3C1	none
COCCn1c(SCC(=O)Nc2ccc(S(N)(=O)=O)cc2)nc2ccccc21	TTR transcr act 9.8 | HuH7 TTR inh inactive | TTR act confirm inactive
CSc1ccccc1NC(=O)CN(C)CC(=O)Nc1ccccc1C(F)(F)F	TTR transcr act 12 | HuH7 TTR inh inactive | TTR act confirm inactive
O=C1C(=O)N(Cc2ccc(-c3ccc(F)nc3)cc2)c2ccc(OC(F)(F)F)cc21	none
O=C(NNC(=O)c1cc(F)c(F)cc1Cl)c1ccc(NS(=O)(=O)c2cccs2)cc1	none
O=C(c1cccc(Br)c1)N1CCN(C(=O)N2CCOCC2)CC1	none
CN(C)c1cccc(-c2ccnc(N3CCC(C(N)=O)CC3)n2)c1	none
CC(C)CCN(C(=O)c1ccncc1)c1c(N)n(Cc2ccccc2)c(=O)[nH]c1=O	none
COC(=O)[C@]12C[C@H](CC(=O)N3CCN(C(=O)C4CC4)CC3)C(=O)N(Cc3ccc(Cl)cc3Cl)C1=C[C@H](C(C)(C)C)O[C@@H]2C	none
O=C(O)CCc1ccc(-c2cccs2)n1NC(=O)c1ccco1	none
C=CCn1c(=O)c2c(nc3n2CCCN3CCc2ccccc2)n(C)c1=O	none
CCCC1CCC2(CC1)CCC2OC(=S)Nc1ccc(N(C)C)cc1 (centres undefined)	none
COc1ccc(C(c2c(NC(=O)c3ccco3)sc(C)c2C)N2CCOCC2)cc1 (centres undefined)	TTR transcr act 14 | HuH7 TTR inh inactive | TTR act confirm inactive
Cc1cn([C@H]2C[C@H](O)[C@@H](CNC(=O)[C@H]3CCC(=O)N3)O2)c(=O)[nH]c1=O	none
O=C(CN1C(=O)NC(CCc2ccccc2)C1=O)N1CCCCCC1 (centres undefined)	none
Brc1ccc(-c2csc(N3CCC(c4nn[nH]n4)CC3)n2)cc1	none
O=C(Nc1ccccc1)OC1CC2CC1[C@H]1CCCCN1[C@H]2Cc1ccccc1 (some centres undefined)	none
Cc1ccc(SCC(=O)NCCSCc2ccccc2)cc1	none
CCOc1ccc(OCC)c(NC(=O)C2CCCN(S(=O)(=O)c3ccc(C)cc3)C2)c1 (centres undefined)	none
COC(=O)[C@]12C[C@H](CC(=O)N3CCCC3)C(=O)N(Cc3ccc(Cl)cc3Cl)C1=C[C@H](C1CCCC1)O[C@@H]2C	none
CCCS(=O)(=O)C/C(N)=N/OC(=O)c1ccc(Cl)cc1	none
CCOCCCNC(=O)C(NC(=O)c1ccc(NC(C)=O)cc1)c1ccc(OC)cc1 (centres undefined)	none
COC(=O)CC1C(=O)NCCN1C(=O)OC(C)(C)C (centres undefined)	none
CCCC1CCC2(CCCN2CCOC(=O)Nc2ccc(F)cc2)CC1 (centres undefined)	none
Cc1ccccc1Nc1nc(N)nc(CSc2nnc(C)n2C)n1	none
CCC(=O)Nc1cccc(-c2csc(-c3ccccc3)n2)c1	none
CCCCOc1ccc(C(=O)NC2CCCCN(Cc3ccccc3C)C2=O)cc1 (centres undefined)	none
N[C@H]1CC[C@@H]2SC[C@@H](C(=O)O)N2C1=O	none
CCCNC(=O)c1csc(Nc2cccc3ccccc23)n1	none
CC(C)(C)OC(=O)NCCc1nnc(SCc2ccccc2)o1	none
Cc1nc(N)ncc1CCC1OCCO1	TTR transcr act 11.6 | HuH7 TTR inh inactive | TTR act confirm inactive
COc1cc(NC(=O)c2cnn3c(C)cc(C)nc23)cc(OC)c1OC	none
CCn1c(NCc2ccc3c(c2)OCO3)nc2ccccc21	none
CCOC(=O)c1cnc2cc(-c3ccc(C(C)(C)C)cc3)nn2c1N	none
O=C1NC(=O)N(C2CCCCC2)CC1Br (centres undefined)	TTR transcr act 25.0 | HuH7 TTR inh inactive | TTR act confirm inactive
O=C(C[C@H]1C[C@H]2c3cc(NC(=O)CC4CC4)ccc3O[C@H]2[C@H](CO)O1)NCc1ccccc1F	none
CC(C)(C)OC(=O)NCCc1ccccc1/C=C/S(=O)(=O)NCc1ccccc1	none
COC(=O)[C@]12C[C@H](CC(=O)NCc3ccc(OC)c(OC)c3)C(=O)N(Cc3ccc(Cl)cc3Cl)C1=C[C@H](C1CCCC1)O[C@@H]2C	none
Cc1ccc(CN2CCCCC(NC(=O)c3cccc(C(F)(F)F)c3)C2=O)cc1 (centres undefined)	none
COC(=O)[C@]12C[C@H](CC(=O)NCC34CC5CC(CC(C5)C3)C4)C(=O)N(CCc3ccc(OC)c(OC)c3)C1=C[C@H](COCc1ccccc1)O[C@@H]2C	none
CC(=O)Oc1ccccc1C(=O)C=Cc1cccc([N+](=O)[O-])c1	none
CCOC(=O)[C@]12CCCC=C1N(Cc1ccc(OC)cc1)C(=O)[C@@H]2CC(=O)NCCc1ccccc1OC	none
COC(=O)[C@]12C[C@H](CC(=O)N3CCN(C(=O)c4ccco4)CC3)C(=O)N(Cc3cccc4ccccc34)C1=C[C@H](C(C)C)O[C@@H]2C1CC1	none
CCC(c1nnc(SCC(=O)Nc2ccc(C(N)=O)cc2)n1Cc1ccccc1)N(C)C (centres undefined)	none
O=C(O)c1cccc(C(=O)c2cccc3ccccc23)c1	none
